# Giardia FBPA inh: qHTS Assay for Inhibitors of Fructose-1,6-bisphosphate Aldolase from Giardia Lamblia. purified Giardia FBPA. Potency, µM (top dose mostly 59.6 µM), without a hit: at the highest dose activity, negative = inhibition, actives largely listed as inhibitors. hit rate 0.71% among 290,000; further: potency means the concentration at half of the fitted maximal effect; on the % scale 0 is the no-effect control and ±100 the full control effect; nearly all actives have a fitted effect of over 55% in size
# Target sequence (A8B2U2 whole entry, looked up): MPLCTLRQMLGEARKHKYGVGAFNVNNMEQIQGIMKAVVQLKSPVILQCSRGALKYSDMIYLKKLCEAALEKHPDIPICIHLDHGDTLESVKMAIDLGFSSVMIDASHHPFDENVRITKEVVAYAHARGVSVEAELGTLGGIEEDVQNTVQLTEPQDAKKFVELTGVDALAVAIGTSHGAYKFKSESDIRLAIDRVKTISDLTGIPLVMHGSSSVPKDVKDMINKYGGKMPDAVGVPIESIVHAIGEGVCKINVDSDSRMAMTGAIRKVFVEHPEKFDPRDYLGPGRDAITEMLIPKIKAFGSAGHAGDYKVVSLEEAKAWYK
#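 40 nM FBPA preincubated 10 min at RT with compound (up to 57.5 uM final), then substrate plus GAPDH/TPI/NAD/arsenate coupling and diaphorase/resazurin added. Fluorescence read after 20 min at RT, 525/598 nm.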
# LmPK inh: qHTS Assay for Inhibitors of Leishmania Mexicana Pyruvate Kinase (LmPK); Q27686; purified LmPK, Kinase-Glo ATP luminescence, 1 h; Potency, µM (highest dose often 57.5 µM), for the others: at the top dose activity change, negative = inhibition, actives largely listed as inhibitors; hit rate 0.37% among 290,000; AID 1721, 2009; further: potency means the concentration at half of the fitted maximal effect; on the % scale 0 is the no-effect control and ±100 the full control effect
#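 0.1 nM LmPK, 0.5 mM PEP, 0.1 mM ADP; 50 mM imidazole pH 7.2, 7 mM MgCl2, 50 mM KCl; 1 h RT. Kinase-Glo luminescence readout, normalized to no-enzyme (full inhibition) and uninhibited wells.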
# CHX counter: Cycloheximide Counterscreen for Small Molecule Inhibitors of Shiga Toxin; hit rate 12% among 300,000; max response, %; AID 2314, 2010; cell reporter, cycloheximide protein synthesis inhibition counterscreen; in the data active means max response mostly above about 13%, no sharp cut-off; inactive means mostly below about 14%; further: read at 38.3 µM for the half of the compounds with a filed dose; 0% is about no effect
# TbPYK inhibitor: qHTS of Trypanosoma Brucei Inhibitors; Potency, µM (series often up to 76.8 µM), for inactives: at the top dose activity, negative = inhibition, most hits filed as inhibitors; hit rate 0.12% among 410,000; TbPYK enzyme, Kinase-Glo Plus ATP luminescence, 45 min; pyruvate kinase (Trypanosoma brucei), Q57TT1; further: potency means the concentration at half of the fitted maximal effect; on the % scale 0 is the no-effect control and ±100 the full control effect; nearly all actives have a fitted effect of over 50% in size
#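 In this concentration-response screen, enzyme-free wells defined baseline while DMSO plates tracked drift. Each reaction combined TbPYK, substrate, compound and 130 uM ADP for 45 min at room temperature. Kinase-Glo Plus luminescence gave the signal.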
# Sm TGR inh: qHTS Assay for the Inhibitors of Schistosoma Mansoni Peroxiredoxins | hit rate 3% among 360,000 | purified TGR, DTNB reduction, TNB absorbance 405 nm | AID 485364, 2010 | Potency, µM (highest dose often 114 µM), inactives show at the highest dose activity change, negative = inhibition, usual class: inhibitors | Schistosoma mansoni thioredoxin glutathione reductase (TGR), Q962Y6; further: potency means the concentration at half of the fitted maximal effect; on the % scale 0 is the no-effect control and ±100 the full control effect; nearly all actives have a fitted effect of over 60% in size
#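 TGR 20 nM + NADPH 100 uM (dispensed conc.), cpd preinc 15 min RT; start with NADPH (500 uM addition) then DTNB (15 mM addition). Kinetic TNB absorbance, 405 nm filter. Four-parameter Hill fit across titration.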
# Shiga inhibitor: A qHTS for Small Molecule Inhibitors of Shiga Toxin; AID 2315, 2010; Vero cells, Shiga toxin protein synthesis inhibition reporter; inhibition, % at 38.7 µM; hit rate 9.2% among 290,000; in the data active means inhibition mostly above about 28%, no sharp cut-off; inactive means mostly below about 43%; further: 0% is about no effect
# Numbers without * were called inactive; ? = inconclusive; . = no result shown; [ ] = remark or other dose. The sample as a whole holds a higher share of hits than the screen did. Unless noted, the call rests on the fitted dose curve; in most records, active means well fitted curve in the direction sought with a large enough effect; inconclusive means small, poorly fitted or top-dose-only effect, or another doubt; inactive means no such curve, though single readings can be large; an effect the other way counts as inactive or inconclusive.
SMILES,Giardia FBPA inh,LmPK inh,CHX counter,TbPYK inhibitor,Sm TGR inh,Shiga inhibitor
COCC(C)NC(=O)c1cc(-c2cccc(OC)c2)on1 (stereo not drawn),3%,-11%,28*,0%,-9%,81*
CC(C)(C)NC(=S)Nc1ccc(Nc2ccccc2)cc1,-4%,1%,19*,-9%,14%,46*
NS(=O)(=O)c1ccc(NCc2c(F)cccc2Cl)cc1,8%,-2%,8,5%,-1%,27
O=C(NNC(=O)c1ccccc1Br)c1ccc(Cl)c(Cl)c1,2%,-1%,0,-1%,-10%,3
COc1ccc2c(c1)CCc1sc(NC(=O)c3ccc(Br)cc3)nc1-2,.,.,.,2%,3%,.
CCCCN(CC)C(=O)c1ccc(Cl)c(Cl)c1,5%,2%,14*,-4%,2%,29
CCCCC(=O)Nc1nc(C)c(C(C)=O)s1,0%,2%,-3,5%,3%,-7
COc1cccc([C@H]2Oc3ccc(OC)cc3/C(=N\O[C@@H](C)c3cn([C@H](CO)Cc4ccccc4)nn3)[C@@H]2O)c1,-6%[12.9 µM],.,.,.,.,.
CC1CCN(C(=O)Cn2cnc3c(cnn3C(C)(C)C)c2=O)CC1,-1%,9%,56*,4%,10%,93*
COc1ccc(C2=NO[C@@](CC(=O)O)(C(=O)Nc3ccc4c(c3)OCCO4)C2)cc1,-24%,0%,30*,-5%,22µM*,62*
CCOC(=O)C1=C(O)/C(=C\c2ccc(O)c(OCC)c2)N=C1C,-26%,-3%,8,-5%,40µM*,30
CCOC(=O)NC(=S)Nc1ccc(OC)cc1,0%,-1%,18*,-1%,-9%,33
C=Cc1ccc(Cn2c(C(=O)O)c(CNCc3ccc(F)cc3)c3ccc(C)cc32)cc1,.,.,.,-7%,2%,.
Cc1nc(-n2nc(C)c(CCC(C)C)c2C)sc1C(=O)Nc1cccc(Cl)c1C,.,.,.,-1%,-2%,.
c1ccn2c(SCc3ccc4c(c3)OCO4)nnc2c1,-8%,-3%,40*,5%,-3%,114*
CCOC(=O)Cn1nc(NC(=O)c2ccc3c(c2)OCO3)cc1C,.,-13%,-2,7%,-35%,7
O=C(c1cccs1)N1N=C(c2ccccc2)CC1c1ccccc1 (stereo not drawn),1%,1%,1,0%,8%,-5
O=C(Cn1c(=O)oc2ccccc21)NCc1cccc(Cl)c1,.,.,.,0%,7%,.
C#CC1(O)CCC2C3CCc4cc(O)cc(C)c4C3CCC21C (stereo not drawn),.,.,.,-14%,.,.
Cc1cc(=O)[nH]c(N/N=C/c2c(C)nn(-c3ccccc3)c2Cl)n1,-9%,1%,7,-20%,5%,26
CCC1CCCCN1S(=O)(=O)c1ccc(NC(=O)c2cc(=O)c3c(C)cc(C)cc3o2)cc1 (stereo not drawn),.,.,.,-1%,15%,.
COC(=O)c1cnn(-c2ccccc2)c1N,0%,-2%,10,10%,29%,33
N/C(CN1CCCC1=O)=N\OC(=O)c1ccc(Cl)c(Cl)c1,3%,-11%,23*,4%,-13%,-6
CCCOc1ccc(NC(=O)C(=O)NCCCN2CCOCC2)cc1,.,.,.,0%,5%,.
CCOc1cc(N2CCOCC2)c(OCC)cc1NC(=O)CN1CCCC(C)C1 (stereo not drawn),-11%,0%,15*,-2%,3%,-6
SMILES,Giardia FBPA inh,LmPK inh,CHX counter,TbPYK inhibitor,Sm TGR inh,Shiga inhibitor
COc1cc(O)oc1C=Nc1ccc(C(=O)O)cc1,-6%,25µM*,-3,?,-10%,3
C/C(=N\Nc1nccnc1Cl)c1ccc(O)cc1,?,-7%,26*,2%,-2%,29*
CNC(=O)c1ccc(OC2CSC2)cc1,12%,-4%,14,-1%,2%,-2
O=C1CCCC/C1=C\Nc1ccc(Cl)cn1,?,-10%,27*,-12%,?,61*
Cc1cc(N/N=C/c2ccc3c(c2)OCO3)nc2ccccc12,-7%,-3%,47*,-7%,5%,79*
Cc1cc(C)nc(SCC(=O)NCc2ccco2)n1,-13%,17%,2,3%,56µM*,-16
Cc1ccc(S(=O)(=O)c2nc(C)oc2NCc2ccccc2)cc1,-20%,1%,-3,.,2µM*,-5
COC(=O)[C@@H]1CCCN1C(=O)CCc1nnc(CCC2CCCCC2)o1,0%,-4%,34*,-6%,9%[57.1 µM],74*
COC(=O)c1ccccc1NC(=O)Nc1cc(C(C)(C)C)on1,-5%,-2%,40*,-8%,-7%,34
CC(NC(=O)CCSCc1ccccc1F)c1ccccc1 (stereo not drawn),3%,5%,58*,1%,19%,65*
COc1ccc(Cl)cc1-c1cc(C(=O)NCc2ccc(C(F)(F)F)cc2)[nH]n1,.,.,.,-1%,.,.
CCOC(=O)CSCCOc1ccc(C=C2C(=O)NC(=O)NC2=O)cc1OC,-17%,-3%,12,?,?,20
Cc1ccc(-c2c(CN3CCN(c4cccc(C(F)(F)F)c4)CC3)csc2C)cc1,.,.,.,5%,6%,.
C/C(N)=C(/C#N)C(=O)CSc1nnc(-c2ccc(OC(F)F)cc2)o1,11%,5%,35*,2%,-6%,99*
COc1ccc(OCCCC(=O)NCCc2nc3ccccc3[nH]2)cc1,-2%,-5%,-3,-1%,-2%,-6
C#CCC(Cc1cnc2nc(N)nc(N)c2n1)c1ccc(C(=O)N[C@@H](CCC(=O)O)C(=O)O)cc1 (stereo partly drawn),.,.,.,-3%,.,.
O=C(Cc1ccccc1)O/N=C1\CCCc2ccccc21,-2%,-1%,-1,2%,5%,45
CC(C)Oc1ccc(C(=O)Nc2nonc2-c2ccc(OC(C)C)cc2)cc1,.,.,.,-2%,-1%,.
CN(Cc1ccccc1)C(=O)CN1C(=O)NC2(CCCc3sccc32)C1=O (stereo not drawn),.,.,.,5%,.,.
Cc1ccc(NC(=O)NCc2ccc3c(c2)OCO3)cc1,2%,0%,16*,-3%,-5%,27
COc1ccccc1/C=C1/SC(=S)N(CCC(=O)Nc2cccnc2)C1=O,.,-8%,36*,0%,-14%,10*
CC(=O)N1c2ccccc2C(C)=CC1(C)C,-14%,12%,-3,2%,-1%,-4
CN1CCN(CC#Cc2ccccc2)CC1CCO (stereo not drawn),-2%,1%,-1,6%,-21%,-2
COc1ccccc1N1CCN(C(=O)c2nc(SC)ncc2Cl)CC1,.,.,.,-7%,6%,.
C/C(CC(=O)Nc1ccc(Cl)c(C(F)(F)F)c1)=N\NC(=O)c1ccccc1O,0%,5%,22*,-8%,1%,41
COC(=O)N1N=C(c2ccccc2)CC1(O)C(F)(F)F (stereo not drawn),1%,-22%,39*,-6%,15%,106*
Cc1ccc2c(c1)c(=O)c1ccccc1n2CCCC(=O)Nc1ccc(C)c(C)c1,.,.,.,2%,-10%,.
COc1ccc(C(=O)NCc2csc(-c3cccs3)n2)cc1,-1%,5%,1,-1%,-6%,13
CCc1cccc(CC)c1NC(=O)NC1CCCCC1,9%,0%,-2,4%,-1%,6
CCC(=O)N1CCc2cc(Br)cc(S(=O)(=O)CCC(=O)Nc3ccc(CC)cc3)c21,.,.,.,0%,-12%,.
